Sampled rows, rich in hits. Any-hit rate of the full collection: about 1.9%.
Bcl-xL primary: Bcl-xL (human) inhibition. Q07817. GST-Bcl-xL / FITC-Bim BH3 peptide fluorescence polarization. inhibition, % at 10.9 µM. 320,000 tested, 0.7% active. AID 2129;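 active = inhibition above the mean of all tested compounds plus 3 SD, cutoff set per campaign, cut at about 30% in these data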;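 also: inhibitors lower millipolarization by displacing the labeled peptide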
Target sequence (Q07817 whole entry, looked up): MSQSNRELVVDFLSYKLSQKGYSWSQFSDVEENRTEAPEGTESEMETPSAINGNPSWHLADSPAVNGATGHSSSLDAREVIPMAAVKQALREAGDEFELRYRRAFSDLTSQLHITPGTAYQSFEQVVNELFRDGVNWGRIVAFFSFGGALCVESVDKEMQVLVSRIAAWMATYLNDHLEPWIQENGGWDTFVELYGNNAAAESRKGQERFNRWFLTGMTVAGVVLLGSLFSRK
CR mimetic SO: caloric restriction mimetics inhibiting age-related superoxide in yeast; AID 2690; S. cerevisiae aged cells, superoxide DHE fluorescence; stronger effect = lower value; superoxide response (% of plate mean), % at 10 µM; 330,000 tested, 0.18% active;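 active = superoxide response under a set limit, about three screen SD below normal, cut at about 65% in these data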;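 also: yeast aged for seven days with compound at 30 °C before DHE staining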
MCL1-BIM inh: inhibitors of human MCL1 binding to BIM-BH3 peptide; inhibition, % at 10.9 µM; 320,000 tested, 0.68% active; Q07820; GST-MCL1 / FITC-Bim-BH3 fluorescence polarization;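 active = inhibition above the mean inhibition of all tested compounds plus 3 SD, set per campaign, cut at about 40% in these data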;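 also: higher means more loss of mP so more displacement of Bim peptide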
Target sequence (Q07820 whole entry, looked up): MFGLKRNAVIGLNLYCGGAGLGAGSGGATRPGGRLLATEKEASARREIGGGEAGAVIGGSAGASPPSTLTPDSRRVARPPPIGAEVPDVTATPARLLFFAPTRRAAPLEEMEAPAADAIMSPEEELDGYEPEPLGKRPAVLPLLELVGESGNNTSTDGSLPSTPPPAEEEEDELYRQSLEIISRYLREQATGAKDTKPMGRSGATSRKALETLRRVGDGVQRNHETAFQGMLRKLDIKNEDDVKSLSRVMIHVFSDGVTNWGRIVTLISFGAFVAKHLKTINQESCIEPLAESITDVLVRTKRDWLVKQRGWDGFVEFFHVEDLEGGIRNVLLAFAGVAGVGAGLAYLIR
LANA-H2A inh: blocks KSHV LANA binding to histone H2A/H2B; Q9QR71; cell-free LANA-H2A/H2B peptide, fluorescence polarization; inhibition, % (no concentration beside the values); 320,000 tested, 0.6% active; AID 2629; in the data active = inhibition mostly above about 10%, no sharp cut-off; inactive = mostly below about 6.7%
MEX-5 binding: C. elegans MEX-5 TCR-2 RNA binding activity. activity score (negative = inhibition of binding), % at 10 µM. 300,000 tested, 0.38% active. MEX-5/FITC-TCR2 RNA binding, fluorescence polarization; stronger effect = lower value. Q9XUB2;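 active = inhibition past about -25% in most replicates, and total fluorescence under double the plate's negative control median, limit read from the data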
GLD-1 RNA inh: GLD-1-TGE RNA interaction inhibition (C. elegans). Q17339. purified GLD-1 + fluorescein TGE RNA, fluorescence polarization. inhibition, % at 5.96 µM. 320,000 tested, 0.44% active. AID 2280;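 active = percent inhibition above a per-plate cutoff, the plate mean of test compounds plus 3 SD, cut at about 30% in these data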
Large screens that a line does not name were inactive.

CCCCN(C(=O)CCCc1nc2ccccc2c(=O)[nH]1)c1c(N)n(CC(C)C)c(=O)[nH]c1=O	none (no result: MEX-5 binding)
O=C(c1cc2ncc(CCCl)cn2n1)N1CCCCCC1	none
COc1ccc(C)c2sc(NC(=O)CCS(=O)(=O)c3ccccc3)nc12	LANA-H2A inh 103
c1ccc(SCCc2ccncc2)cc1	none
Cc1cc(C(=O)NNC(=O)c2ccccc2F)c2ccccc2n1	none (no result: MEX-5 binding)
O=C(CC1Nc2ccccc2NC1=O)Nc1cc(Cl)cc(Cl)c1 (stereo unspecified)	MEX-5 binding inconclusive
CCN(CC)c1ccc(S(=O)(=O)N2CCCCC2)cc1NC(=O)C1CCC1	LANA-H2A inh 71
CC(C)(C)c1ccc(SCCc2cccnc2)cc1	LANA-H2A inh 14.2
CCOc1ccc(NS(=O)(=O)c2ccc3[nH]c(=O)cc(C(=O)O)c3c2)cc1	none
Nc1cccc2nsnc12	none
COc1ccc(-c2[nH]ncc2CNC(C)c2cn(C)nc2C)c(F)c1 (stereo unspecified)	Bcl-xL primary 67.9
COc1ccccc1-c1ccc(/C=C2\C=CC(=O)O2)o1	none
CCc1ccc(/C=C2/SC(=S)N(CCC(=O)Nc3ccc(C(=O)O)cc3)C2=O)cc1	Bcl-xL primary 189
COc1cc2c(cc1OC)C(C)=NC1(CCCCC1)C2	LANA-H2A inh 8.0
Cc1cc([N+](=O)[O-])ccc1-c1ccc(/C=N/NC(=O)c2ccc(Br)o2)o1	MEX-5 binding -58
O=C(CN(Cc1ccccc1)S(=O)(=O)c1ccc(Cl)cc1)NCC1CCCO1 (stereo unspecified)	LANA-H2A inh 14
O=C(NCc1cc(C(F)(F)F)ccc1Cl)c1cccc2c1C(=O)c1ccc(N3CCOCC3)cc1S2(=O)=O	none (no result: Bcl-xL primary, MCL1-BIM inh, MEX-5 binding)
Cc1ccc2c(c1)C(=O)N1[C@H]3c4cc(Cl)ccc4OC[C@@H]3[C@H](c3ccccc3)[C@]1(C)C(=O)N2	none (no result: Bcl-xL primary, MCL1-BIM inh, MEX-5 binding)
Nn1c(SCC(=O)Nc2ccc3c(c2)OCCO3)nncc1=O	LANA-H2A inh 13
COC(=O)c1cc(CNC(=O)c2ccc(S(=O)(=O)N(C)c3ccccc3)cc2)ccc1OC	none (no result: LANA-H2A inh, MEX-5 binding)
c1ccc2sc(NCC3CCCO3)nc2c1 (stereo unspecified)	none
COC(=O)c1scc2c(=O)cc(C(F)(F)F)[nH]c12	Bcl-xL primary 35.2
CCc1ccc(/C=C2/SC(=S)N(CCC(=O)Nc3cccc(C(=O)O)c3)C2=O)cc1	none
COc1ccc(CNC(=O)CN(c2ccc(C(C)C)cc2)S(=O)(=O)c2c(C)noc2C)cc1	LANA-H2A inh 14
Cc1ccc(N(CC(=O)N2CCN(c3ccccc3F)CC2)S(=O)(=O)c2c(C)noc2C)cc1	none
CCCCC(=O)N/N=C/c1ccc(-c2ccc([N+](=O)[O-])cc2)o1	none
CCCOc1ccc(C(=O)CCNC(Cc2c[nH]c3ccccc23)C(=O)O)cc1 (stereo unspecified)	none
CCOC(=O)C1=C(COC(=O)C(CC)c2ccccc2)NC(=O)NC1C (stereo unspecified)	none (no result: MEX-5 binding)
COc1c(C(=O)Nc2ccc(Br)cn2)ccc2ccccc12	Bcl-xL primary 57
O=C(CCc1ccccc1)Nc1ccccc1C(F)(F)F	LANA-H2A inh 32
CC(C)N(C)CCOC(=O)/C=C/c1ccccc1	LANA-H2A inh active
Cc1nn(C(C)C(=O)NC2CCCCC2)c(=O)c2nn(-c3ccccc3)c(C)c12 (stereo unspecified)	none (no result: MEX-5 binding)
CCc1ccc(CNC(=O)CN2C(=O)COc3ccccc32)cc1	LANA-H2A inh 12
Cc1cc(C)cc(NC(=O)N2CCCN(c3ncccc3[N+](=O)[O-])CC2)c1	LANA-H2A inh 14
COc1ccc(/C=C2\C(=O)NCC(=O)N2C)cc1	LANA-H2A inh 14
Cc1cccc(Oc2coc3cc(OC(=O)c4cncc(Br)c4)ccc3c2=O)c1	LANA-H2A inh 3.5
COc1ccccc1CNC(=O)COC(=O)/C=C/c1ccc2ccccc2n1	LANA-H2A inh 17.0 (no result: Bcl-xL primary, MCL1-BIM inh, MEX-5 binding)
COc1ccc(-c2cc3c(=O)n(CC(=O)Nc4ccc(C(C)=O)cc4)ncn3n2)cc1	Bcl-xL primary 73.1
COc1ccc(/C=C/C(=O)NC(=S)NNC(=O)c2cnccn2)cc1	CR mimetic SO 31
COc1ccc(C2Nc3cccc4cccc(c34)N2)cc1Br	none
CCN(C[C@H]1N[C@@](Cc2ccccc2)(C(=O)OC)[C@H]2C(=O)N(C)C(=O)[C@@H]12)C(=O)Nc1ccc(Cl)cc1	none (no result: Bcl-xL primary, MCL1-BIM inh, MEX-5 binding)
COc1ccc(CC(=O)NNC(=O)COc2ccc(Cl)cc2C)cc1S(=O)(=O)N1CCOCC1	CR mimetic SO 65 (no result: MEX-5 binding)
O=C(NC1CCCCC1)c1cc([N+](=O)[O-])ccc1N1CCCC1	none
COc1ccc(NC(=S)NNC(=O)OC(C)(C)C)cc1OC	LANA-H2A inh 33
COc1ccccc1C(=O)COC(=O)CNS(=O)(=O)c1ccc(C)c(C)c1	none
COc1ccc(S(=O)(=O)N2CCN(C(=O)c3ccc(NC(C)=O)cc3)CC2)cc1	none (no result: MEX-5 binding)
Cn1[nH]c(-c2ccccc2)c(/C=N/O)c1=O	LANA-H2A inh 29
Cc1cccc(N2CCN(C(=O)Cc3cn(C)c4ccccc34)CC2)c1C	Bcl-xL primary 47.7, MCL1-BIM inh 44.4
O=C(COC(=O)c1cc[n+]([O-])cc1)Nc1ccccc1Sc1ccccc1	LANA-H2A inh 140
O=C(c1ccco1)N1CCN(c2ncnc3c(-c4ccc(Cl)cc4)nsc23)CC1	MEX-5 binding -29
Cc1cccc(NC(=O)Nc2c(C)n(C)n(-c3ccccc3)c2=O)c1	none
Cc1cc(C)cc(Oc2coc3cc(OC(=O)c4cccnc4)ccc3c2=O)c1	none
Cc1nn(CC(=O)NCCCN2CC(C)CC(C)C2)c(=O)c2cccn12 (stereo unspecified)	none
O=C(CN1CCN(c2ccccn2)CC1)Nc1ccc(OCc2ccccc2)cc1	none
COCCn1c(-c2ccc(NC(C)=O)cc2)nc2c1c(=O)[nH]c(=O)n2CC(C)C	LANA-H2A inh 13
CCOc1ccc(NC(=O)CN(C)Cc2ccc3c(c2)OCO3)cc1S(=O)(=O)N1CCCC1	none (no result: MEX-5 binding)
CN1C(=O)c2ccc(C(=O)Nc3ccccc3O)cc2C1=O	none
Cc1ccc(C)c(OCCC(=O)NCCc2ccc(S(N)(=O)=O)cc2)c1	LANA-H2A inh 29.3
CC[C@@]1(C(=O)OC)N[C@H](CN(C)S(=O)(=O)c2ccc(C(C)(C)C)cc2)[C@@H]2C(=O)N(Cc3ccccc3)C(=O)[C@@H]21	LANA-H2A inh 69 (no result: Bcl-xL primary, MCL1-BIM inh, MEX-5 binding)
